Assay [1] has as its target Sphingosine kinase 1 (Homo sapiens) (UniProt Q9NYA1). Particulars: at 1 µM.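 Also: mean SPHK1 inhibition value reported from the GSK PKIS kinase panel screen.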
For assay [2], the target named is T1, Sphingosine kinase 2 (Homo sapiens) (UniProt Q9NRA0).
T1 sequence (whole entry): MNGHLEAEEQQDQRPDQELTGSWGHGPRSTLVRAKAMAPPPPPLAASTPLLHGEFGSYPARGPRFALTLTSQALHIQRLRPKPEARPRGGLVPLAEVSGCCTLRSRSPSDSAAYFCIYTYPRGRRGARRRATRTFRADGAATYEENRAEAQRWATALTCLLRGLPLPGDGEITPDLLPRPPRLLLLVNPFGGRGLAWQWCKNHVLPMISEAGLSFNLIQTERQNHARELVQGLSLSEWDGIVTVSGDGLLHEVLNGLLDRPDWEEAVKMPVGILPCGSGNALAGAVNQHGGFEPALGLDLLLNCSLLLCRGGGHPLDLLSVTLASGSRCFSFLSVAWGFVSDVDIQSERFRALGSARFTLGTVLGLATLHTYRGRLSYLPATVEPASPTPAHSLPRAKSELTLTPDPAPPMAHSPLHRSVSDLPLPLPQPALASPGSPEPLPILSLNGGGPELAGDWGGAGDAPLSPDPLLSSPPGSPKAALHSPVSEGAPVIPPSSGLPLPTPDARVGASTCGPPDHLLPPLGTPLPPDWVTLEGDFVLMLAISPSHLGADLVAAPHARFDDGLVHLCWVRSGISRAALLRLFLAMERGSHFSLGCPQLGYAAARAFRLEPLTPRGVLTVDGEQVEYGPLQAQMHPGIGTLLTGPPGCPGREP
To be noted: at 0.1 µM.

In assay [3] the target is T1, Sphingosine kinase 2 (Homo sapiens). To be noted: at 1 µM.
For assay [4], the target named is Casein kinase II subunit alpha (Homo sapiens) (UniProt P68400). To be noted: at 0.1 µM.
Chain of Casein kinase II subunit alpha (Homo sapiens) (P68400 whole entry, looked up): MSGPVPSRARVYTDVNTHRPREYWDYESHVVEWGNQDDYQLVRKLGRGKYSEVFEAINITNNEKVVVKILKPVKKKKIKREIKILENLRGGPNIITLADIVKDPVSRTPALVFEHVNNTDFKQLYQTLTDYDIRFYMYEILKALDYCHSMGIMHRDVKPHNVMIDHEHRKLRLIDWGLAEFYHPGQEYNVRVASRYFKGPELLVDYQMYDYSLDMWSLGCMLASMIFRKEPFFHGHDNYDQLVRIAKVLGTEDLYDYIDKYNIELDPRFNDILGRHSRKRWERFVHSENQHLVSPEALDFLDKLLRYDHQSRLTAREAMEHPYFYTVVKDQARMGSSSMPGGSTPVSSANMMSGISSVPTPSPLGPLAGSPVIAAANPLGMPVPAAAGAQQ
The target is the same in assay [5]. Particulars: at 1 µM.
In assay [6] the target is T2, Inhibitor of nuclear factor kappa-B kinase subunit alpha (Homo sapiens) (UniProt O15111).
T2 sequence (whole entry): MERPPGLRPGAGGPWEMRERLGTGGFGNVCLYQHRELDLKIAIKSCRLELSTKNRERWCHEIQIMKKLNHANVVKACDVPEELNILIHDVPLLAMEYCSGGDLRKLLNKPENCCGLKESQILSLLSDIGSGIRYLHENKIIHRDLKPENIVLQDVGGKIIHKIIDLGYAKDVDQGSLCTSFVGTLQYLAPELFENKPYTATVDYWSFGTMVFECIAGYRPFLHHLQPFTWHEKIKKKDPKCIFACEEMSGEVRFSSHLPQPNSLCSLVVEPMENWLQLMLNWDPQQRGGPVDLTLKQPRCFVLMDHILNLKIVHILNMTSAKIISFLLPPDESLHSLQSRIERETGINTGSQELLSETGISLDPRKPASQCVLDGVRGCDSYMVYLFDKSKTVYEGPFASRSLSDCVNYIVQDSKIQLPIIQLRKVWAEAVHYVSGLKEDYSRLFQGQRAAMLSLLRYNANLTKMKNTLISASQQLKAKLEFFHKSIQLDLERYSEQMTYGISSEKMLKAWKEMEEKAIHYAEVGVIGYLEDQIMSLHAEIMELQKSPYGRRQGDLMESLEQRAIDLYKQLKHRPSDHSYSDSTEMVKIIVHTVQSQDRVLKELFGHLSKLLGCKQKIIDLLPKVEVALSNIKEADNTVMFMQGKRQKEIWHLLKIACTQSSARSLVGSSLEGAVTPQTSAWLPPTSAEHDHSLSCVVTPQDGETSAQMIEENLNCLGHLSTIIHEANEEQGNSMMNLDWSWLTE
To be noted: at 0.1 µM.

The target of assay [7] is T2, Inhibitor of nuclear factor kappa-B kinase subunit alpha (Homo sapiens). To be noted: at 1 µM.
Assay [8] addresses T3, Inhibitor of nuclear factor kappa-B kinase subunit beta (Homo sapiens) (UniProt O14920).
T3 sequence (whole entry): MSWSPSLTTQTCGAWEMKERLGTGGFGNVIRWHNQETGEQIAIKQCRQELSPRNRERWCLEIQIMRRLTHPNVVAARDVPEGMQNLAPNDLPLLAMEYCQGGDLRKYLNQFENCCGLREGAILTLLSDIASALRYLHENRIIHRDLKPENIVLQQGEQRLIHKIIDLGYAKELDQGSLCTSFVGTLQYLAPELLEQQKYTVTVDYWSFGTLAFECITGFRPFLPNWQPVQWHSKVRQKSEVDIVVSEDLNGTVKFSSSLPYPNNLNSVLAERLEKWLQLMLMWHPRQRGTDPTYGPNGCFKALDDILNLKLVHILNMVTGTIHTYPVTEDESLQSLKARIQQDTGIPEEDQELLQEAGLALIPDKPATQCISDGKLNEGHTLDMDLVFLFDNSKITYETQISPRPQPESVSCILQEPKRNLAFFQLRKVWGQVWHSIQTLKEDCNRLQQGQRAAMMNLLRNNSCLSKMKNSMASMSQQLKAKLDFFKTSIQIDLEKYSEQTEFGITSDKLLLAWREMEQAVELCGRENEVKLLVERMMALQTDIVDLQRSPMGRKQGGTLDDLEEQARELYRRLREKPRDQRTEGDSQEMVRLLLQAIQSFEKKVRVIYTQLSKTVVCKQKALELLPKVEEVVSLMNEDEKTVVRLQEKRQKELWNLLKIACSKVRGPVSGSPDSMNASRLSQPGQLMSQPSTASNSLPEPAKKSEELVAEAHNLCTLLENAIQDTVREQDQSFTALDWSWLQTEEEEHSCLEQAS
Particulars: at 0.1 µM.

The target in assay [9] is T3, Inhibitor of nuclear factor kappa-B kinase subunit beta (Homo sapiens). Particulars: at 1 µM.
The target of assay [10] is T4, Inhibitor of nuclear factor kappa-B kinase subunit epsilon (Homo sapiens) (UniProt Q14164).
T4 sequence (whole entry): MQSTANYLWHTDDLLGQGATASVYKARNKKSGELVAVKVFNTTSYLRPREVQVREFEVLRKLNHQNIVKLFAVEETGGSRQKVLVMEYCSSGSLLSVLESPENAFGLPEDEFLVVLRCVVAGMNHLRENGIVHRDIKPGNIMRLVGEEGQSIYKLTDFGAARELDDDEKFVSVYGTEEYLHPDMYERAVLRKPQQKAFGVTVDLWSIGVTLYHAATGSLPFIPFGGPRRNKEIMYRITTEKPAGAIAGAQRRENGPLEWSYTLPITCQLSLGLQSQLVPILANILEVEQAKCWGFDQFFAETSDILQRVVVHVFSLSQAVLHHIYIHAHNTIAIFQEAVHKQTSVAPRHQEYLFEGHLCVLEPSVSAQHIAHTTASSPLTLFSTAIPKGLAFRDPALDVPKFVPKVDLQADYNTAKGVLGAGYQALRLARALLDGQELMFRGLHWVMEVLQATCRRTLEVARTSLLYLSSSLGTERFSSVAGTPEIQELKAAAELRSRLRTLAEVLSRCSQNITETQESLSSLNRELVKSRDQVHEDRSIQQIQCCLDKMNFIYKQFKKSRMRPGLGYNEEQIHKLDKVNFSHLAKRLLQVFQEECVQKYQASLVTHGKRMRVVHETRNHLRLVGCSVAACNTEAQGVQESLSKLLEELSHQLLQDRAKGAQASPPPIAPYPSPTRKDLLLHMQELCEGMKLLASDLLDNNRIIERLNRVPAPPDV
To be noted: at 0.1 µM.

The target in assay [11] is T4, Inhibitor of nuclear factor kappa-B kinase subunit epsilon (Homo sapiens). To be noted: at 1 µM.
In assay [12] the target is T5, Serine/threonine-protein kinase Nek1 (Homo sapiens) (UniProt Q96PY6).
T5 sequence (whole entry): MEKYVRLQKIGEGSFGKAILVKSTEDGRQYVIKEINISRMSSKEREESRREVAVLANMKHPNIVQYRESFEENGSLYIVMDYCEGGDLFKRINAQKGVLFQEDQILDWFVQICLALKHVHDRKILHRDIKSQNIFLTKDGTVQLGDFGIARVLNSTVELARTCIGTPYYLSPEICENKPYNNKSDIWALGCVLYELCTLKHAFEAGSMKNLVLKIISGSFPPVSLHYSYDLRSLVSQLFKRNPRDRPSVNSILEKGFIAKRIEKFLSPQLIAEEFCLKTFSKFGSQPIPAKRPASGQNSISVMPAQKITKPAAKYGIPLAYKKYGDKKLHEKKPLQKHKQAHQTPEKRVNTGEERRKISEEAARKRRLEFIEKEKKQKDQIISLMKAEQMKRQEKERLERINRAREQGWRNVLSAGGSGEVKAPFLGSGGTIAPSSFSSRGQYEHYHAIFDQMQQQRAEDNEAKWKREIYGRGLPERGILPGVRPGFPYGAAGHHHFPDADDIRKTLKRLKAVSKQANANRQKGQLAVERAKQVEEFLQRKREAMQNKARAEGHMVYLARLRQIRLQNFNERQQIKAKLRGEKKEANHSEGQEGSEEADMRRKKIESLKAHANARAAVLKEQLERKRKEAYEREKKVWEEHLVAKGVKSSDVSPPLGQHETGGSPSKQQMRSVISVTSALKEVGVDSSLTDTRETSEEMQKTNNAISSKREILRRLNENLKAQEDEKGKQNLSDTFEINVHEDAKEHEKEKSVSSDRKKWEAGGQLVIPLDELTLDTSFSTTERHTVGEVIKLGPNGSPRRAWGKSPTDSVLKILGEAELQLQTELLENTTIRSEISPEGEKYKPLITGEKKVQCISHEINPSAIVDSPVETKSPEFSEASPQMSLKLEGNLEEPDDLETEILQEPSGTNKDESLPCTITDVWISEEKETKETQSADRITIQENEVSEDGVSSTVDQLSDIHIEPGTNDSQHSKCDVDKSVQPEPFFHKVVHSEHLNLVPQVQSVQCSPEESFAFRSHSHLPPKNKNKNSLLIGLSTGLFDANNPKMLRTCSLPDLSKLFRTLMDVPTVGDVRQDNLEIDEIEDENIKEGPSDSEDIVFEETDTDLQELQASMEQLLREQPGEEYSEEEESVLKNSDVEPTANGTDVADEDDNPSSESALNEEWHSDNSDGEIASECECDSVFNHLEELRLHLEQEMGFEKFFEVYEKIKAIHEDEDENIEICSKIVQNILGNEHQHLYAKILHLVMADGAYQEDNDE
Particulars: at 0.1 µM.

In assay [13] the target is T5, Serine/threonine-protein kinase Nek1 (Homo sapiens). Particulars: at 1 µM.
The target of assay [14] is T6, Serine/threonine-protein kinase Nek2 (Homo sapiens) (UniProt P51955).
T6 sequence (whole entry): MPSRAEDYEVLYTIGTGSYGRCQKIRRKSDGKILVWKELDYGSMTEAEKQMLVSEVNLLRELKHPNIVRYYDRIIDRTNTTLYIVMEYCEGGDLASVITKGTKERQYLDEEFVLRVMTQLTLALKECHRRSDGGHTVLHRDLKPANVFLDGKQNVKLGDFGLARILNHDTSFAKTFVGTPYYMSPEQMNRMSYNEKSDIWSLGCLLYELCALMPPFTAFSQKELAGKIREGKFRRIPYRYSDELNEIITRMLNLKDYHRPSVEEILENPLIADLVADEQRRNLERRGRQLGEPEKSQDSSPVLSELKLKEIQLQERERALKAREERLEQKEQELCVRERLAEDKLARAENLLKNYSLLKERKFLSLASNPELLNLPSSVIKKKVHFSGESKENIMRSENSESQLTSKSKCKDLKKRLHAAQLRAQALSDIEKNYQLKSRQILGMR
To be noted: at 0.1 µM.

In assay [15] the target is T6, Serine/threonine-protein kinase Nek2 (Homo sapiens). To be noted: at 1 µM.
Assay [16] deals with Serine/threonine-protein kinase Nek6 (Homo sapiens) (UniProt Q9HC98). To be noted: at 0.1 µM.
Chain of Serine/threonine-protein kinase Nek6 (Homo sapiens) (Q9HC98 whole entry): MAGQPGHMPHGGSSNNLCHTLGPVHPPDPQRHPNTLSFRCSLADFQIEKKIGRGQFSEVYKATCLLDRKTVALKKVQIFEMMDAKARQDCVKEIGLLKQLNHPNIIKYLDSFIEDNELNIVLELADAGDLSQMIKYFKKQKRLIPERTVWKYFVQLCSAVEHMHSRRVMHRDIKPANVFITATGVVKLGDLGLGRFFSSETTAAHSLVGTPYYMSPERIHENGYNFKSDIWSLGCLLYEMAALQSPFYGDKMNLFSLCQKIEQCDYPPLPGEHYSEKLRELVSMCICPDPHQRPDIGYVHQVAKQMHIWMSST
For assay [17] the target is unchanged. Particulars: at 1 µM.
Assay [18] concerns the target Serine/threonine-protein kinase Nek7 (Homo sapiens) (UniProt Q8TDX7). Particulars: at 0.1 µM.
Assay [19] has the same target. To be noted: at 1 µM.
In assay [20] the target is T7, Serine/threonine-protein kinase Nek9 (Homo sapiens) (UniProt Q8TD19).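 Also: reported value is the mean percent inhibition of NEK9.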
T7 sequence (whole entry): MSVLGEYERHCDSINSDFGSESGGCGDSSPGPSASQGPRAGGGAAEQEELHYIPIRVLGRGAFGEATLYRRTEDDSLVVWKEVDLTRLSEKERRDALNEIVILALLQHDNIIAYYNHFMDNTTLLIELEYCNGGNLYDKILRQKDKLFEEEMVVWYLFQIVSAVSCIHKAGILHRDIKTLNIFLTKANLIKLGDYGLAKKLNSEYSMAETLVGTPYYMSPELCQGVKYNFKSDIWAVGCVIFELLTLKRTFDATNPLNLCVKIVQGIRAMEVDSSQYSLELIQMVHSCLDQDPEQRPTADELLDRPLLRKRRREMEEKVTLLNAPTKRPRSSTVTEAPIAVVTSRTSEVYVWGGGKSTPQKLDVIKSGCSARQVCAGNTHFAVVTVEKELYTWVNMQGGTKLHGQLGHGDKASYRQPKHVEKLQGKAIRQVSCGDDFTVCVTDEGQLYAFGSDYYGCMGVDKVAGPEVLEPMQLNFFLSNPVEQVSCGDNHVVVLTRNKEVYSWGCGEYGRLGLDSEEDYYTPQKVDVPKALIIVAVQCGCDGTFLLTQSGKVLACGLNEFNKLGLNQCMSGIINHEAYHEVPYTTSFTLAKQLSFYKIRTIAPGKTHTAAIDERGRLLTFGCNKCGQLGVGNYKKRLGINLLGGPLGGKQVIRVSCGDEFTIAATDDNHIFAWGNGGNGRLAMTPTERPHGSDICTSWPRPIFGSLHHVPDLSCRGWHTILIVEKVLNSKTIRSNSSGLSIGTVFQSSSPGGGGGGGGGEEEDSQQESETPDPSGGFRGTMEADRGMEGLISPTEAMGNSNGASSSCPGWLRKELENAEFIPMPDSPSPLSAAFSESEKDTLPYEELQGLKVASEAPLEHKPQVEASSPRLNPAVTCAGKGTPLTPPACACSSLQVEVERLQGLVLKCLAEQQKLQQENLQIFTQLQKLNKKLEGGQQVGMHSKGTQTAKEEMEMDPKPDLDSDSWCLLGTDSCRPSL
To be noted: at 0.1 µM.

The text below walks through data of ChEMBL document CHEMBL1961873, “Compounds: GSK PKIS; Assays: Nanosyn kinase panel” (2012).

Structures are written as SMILES.

Chain of Serine/threonine-protein kinase Nek7 (Homo sapiens) (Q8TDX7 whole entry, looked up): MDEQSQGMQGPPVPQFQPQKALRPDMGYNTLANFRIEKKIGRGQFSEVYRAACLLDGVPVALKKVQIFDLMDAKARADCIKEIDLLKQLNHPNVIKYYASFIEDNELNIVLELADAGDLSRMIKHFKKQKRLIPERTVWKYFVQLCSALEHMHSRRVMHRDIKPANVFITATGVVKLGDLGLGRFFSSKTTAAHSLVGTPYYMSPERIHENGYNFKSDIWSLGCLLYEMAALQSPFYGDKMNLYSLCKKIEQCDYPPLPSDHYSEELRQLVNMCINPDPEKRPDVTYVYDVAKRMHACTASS
Chain of Sphingosine kinase 1 (Homo sapiens) (Q9NYA1 whole entry): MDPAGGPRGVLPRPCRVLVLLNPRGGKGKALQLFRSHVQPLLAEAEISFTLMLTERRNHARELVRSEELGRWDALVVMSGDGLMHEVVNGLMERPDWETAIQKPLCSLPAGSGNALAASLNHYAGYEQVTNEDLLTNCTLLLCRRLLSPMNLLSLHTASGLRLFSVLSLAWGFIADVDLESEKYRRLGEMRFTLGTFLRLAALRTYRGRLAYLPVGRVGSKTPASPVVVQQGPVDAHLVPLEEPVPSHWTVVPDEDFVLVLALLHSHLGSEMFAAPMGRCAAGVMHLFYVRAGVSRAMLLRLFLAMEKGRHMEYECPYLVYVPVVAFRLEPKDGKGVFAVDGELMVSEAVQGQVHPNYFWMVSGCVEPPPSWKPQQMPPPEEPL

Broadly, the inhibition is the change of the read-out against control, counted positive when it falls. For `COc1cccc(-n2ncc3c(N/N=C/c4ccc(F)cc4)ncnc32)c1`, the inhibition in assay [1] is -1.38%; in assay [2], -1.23%; in assay [3], 0.38%; in assay [4] it was 4.77%; in assay [5], 15.9%; in [6] it was 12.3%. Further, the inhibition stood at 6.86% in assay [7]; 5.69% in assay [8]; 3.91% in assay [9]; 14.1% in assay [10]; 8.08% in assay [11]; 2.09% in assay [12]. Besides, the inhibition in assay [13] is 4.05%; in [14], 3.93%; in assay [15], 2.32%; in assay [16], 2.71%; in assay [17] it was 3.01%; in [18], 1.25%. Besides, the inhibition in assay [19] stood at 3.29%; in [20] it was 1.55%.
